# Reference: PubChem BioAssay AID651776 (Vanderbilt Specialized Chemistry Center, 2012)
# Target: Muscarinic acetylcholine receptor M5 (Homo sapiens) (UniProt P08912)
# Test: M5 positive allosteric modulator fold shift, mechanism study, cell-based, calcium fluorescence (AID 651776)
# Details: M5-expressing cells, agonist fold-shift, agonist curve fold shift, stronger effect = higher value
# Sequence of Muscarinic acetylcholine receptor M5 (Homo sapiens) (P08912 whole entry, looked up): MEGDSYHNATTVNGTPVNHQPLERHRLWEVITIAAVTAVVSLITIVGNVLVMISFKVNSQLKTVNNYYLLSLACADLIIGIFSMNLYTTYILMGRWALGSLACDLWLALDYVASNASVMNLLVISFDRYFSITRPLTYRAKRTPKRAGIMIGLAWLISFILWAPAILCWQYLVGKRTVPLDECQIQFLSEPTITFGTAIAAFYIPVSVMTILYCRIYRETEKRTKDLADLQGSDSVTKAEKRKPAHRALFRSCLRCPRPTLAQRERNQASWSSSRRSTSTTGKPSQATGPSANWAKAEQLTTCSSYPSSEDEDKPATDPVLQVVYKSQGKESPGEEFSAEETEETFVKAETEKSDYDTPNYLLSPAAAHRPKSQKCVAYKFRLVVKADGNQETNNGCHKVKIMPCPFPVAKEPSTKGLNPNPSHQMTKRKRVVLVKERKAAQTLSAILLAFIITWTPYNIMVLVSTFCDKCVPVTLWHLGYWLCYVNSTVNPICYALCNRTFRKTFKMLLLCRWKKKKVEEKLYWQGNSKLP
smiles,measurement,value
O=C1C(=O)N(CCOc2ccccc2)c2ccc(OC(F)(F)F)cc21,fold shift,19.2
